Assay results reported in PubChem BioAssay (Tox21).
Results filed as inconclusive are left out. Calls of active or inactive are those of the source. Unless noted, the call rests on the fitted dose curve; in most records, active means well fitted curve in the direction sought with a large enough effect in the repeat runs; inconclusive means weak or mixed curves; inactive means no such curve, though single readings can be large; an effect the other way counts as inactive or inconclusive.

What was measured:
[1] = qHTS assay to identify small molecule agonists of the vitamin D receptor (VDR) signaling pathway - cell viability counter screen (AID 743224); further: series mostly up to about 63 µM; nearly all actives have a fitted effect of over 50% in size
How it was run: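 Counter screen for cytotoxicity: VDR-bla cells at 2,000 cells/well, 16 h compound exposure, then CellTiter-Glo luminescence after the beta-lactamase measurement.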

[2] = qHTS assay to identify small molecule antagonists of the vitamin D receptor (VDR) signaling pathway - cell viability counter screen (AID 743225); further: nearly all actives have a fitted effect of over 50% in size
How it was run: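 HEK293T VDR-bla; cpd + 1a,25-(OH)2D3 3 nM final, 16 h 37C/5% CO2; B/G FRET substrate 2 h RT; then CellTiter-Glo 30 min RT, luminescence.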

[3] = qHTS assay to identify small molecule agonists of the NFkB signaling pathway (AID 1159509; active means well fitted curve in the direction sought with a large enough effect in the signal ratio in the repeat runs, not every such curve was filed as active; the % refers to the signal ratio; further: series mostly up to about 61 µM)
How it was run: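 Pathway activation was measured in ME-180 cells stably expressing beta-lactamase under NF-kB response element control. Substrate cleavage was read as the 460/530 nm emission shift after 5 hr compound incubation.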

[4] = qHTS assay to identify small molecule agonists of the NFkB signaling pathway - cell viability counter screen (AID 1159515; calls by dose curve; further: series mostly up to about 61 µM; nearly all actives have a fitted effect of over 55% in size)
How it was run: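 Counter screen run alongside the NFkB-bla agonist assay: ME-180 reporter cells exposed to compounds for 5 hr, then lysed with CellTiter-Glo in the same wells. Luminescence, read after 30 min, reflects viable cells.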

[5] = qHTS assay to identify small molecule agonists of the endoplasmic reticulum stress response signaling pathway (AID 1159516; active means well fitted activation curve with a large enough effect in the signal ratio in the repeat runs, not every such curve was filed as active; the % refers to the signal ratio)
How it was run: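 For this screen, HeLa cells stably carrying beta-lactamase under the ER stress response element received test compounds, positive controls or DMSO for 5 hr at 37 C; B/G FRET substrate was then added and dual-wavelength emission recorded.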

[6] = qHTS assay to identify small molecule agonists of the endoplasmic reticulum stress response signaling pathway - cell viability counter screen (AID 1159517; calls by dose curve; further: series mostly up to about 61 µM; nearly all actives have a fitted effect of over 50% in size)
How it was run: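 ESRE-bla HeLa cells (1,500/well) were plated overnight at 37 C and exposed to compounds for 5 hr. After the 2 hr beta-lactamase substrate read, CellTiter-Glo went into the same wells, and luminescence was read after 30 min at room temperature.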

[7] = qHTS assay to identify small molecule antagonists of the retinoid-related orphan receptor gamma (ROR-gamma) signaling pathway - cell viability counter screen (AID 1159520); further: nearly all actives have a fitted effect of over 50% in size
How it was run: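 Cytotoxicity was read from cellular ATP (CellTiter-Glo luminescence) after 16 hr at 37 C with 1 uM doxycycline induction. The inducer was added 2 hr after compound transfer to Tet-on ROR gamma CHO cells.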

[8] = target: Nuclear receptor ROR-gamma (Homo sapiens) (UniProt P51449); assay: qHTS assay to identify small molecule antagonists of the retinoid-related orphan receptor gamma (ROR-gamma) signaling pathway (AID 1159521)
How it was run: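 Cells were plated, rested 4 h at 37 C, exposed to compounds for 2 h, then given 1 uM final doxycycline hyclate to induce RORγ expression. After 16 h, ONE-Glo luminescence from the ROR response element reporter was measured.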

[9] = qHTS assay to identify small molecule agonists of the AP-1 signaling pathway - cell viability counter screen (AID 1159525; calls by dose curve; further: nearly all actives have a fitted effect of over 55% in size)
How it was run: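 Intracellular ATP by Cell Titer Glo luminescence (30 min, RT) in the same ME-180 AP-1-bla wells after the 5 h compound exposure at 37 °C. Normalised to tetra n-octyl ammonium bromide and DMSO controls.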

[10] = qHTS assay to identify small molecule agonists of the AP-1 signaling pathway (AID 1159526; calls by dose curve)
[11] = target: Retinoic acid receptor RXR-alpha (Homo sapiens) (UniProt P19793); assay: qHTS assay to identify small molecule agonists of the RXR signaling pathway (AID 1159527; calls by dose curve; further: nearly all actives have a fitted effect of over 35% in size)
Chain of Retinoic acid receptor RXR-alpha (Homo sapiens) (P19793 whole entry, looked up): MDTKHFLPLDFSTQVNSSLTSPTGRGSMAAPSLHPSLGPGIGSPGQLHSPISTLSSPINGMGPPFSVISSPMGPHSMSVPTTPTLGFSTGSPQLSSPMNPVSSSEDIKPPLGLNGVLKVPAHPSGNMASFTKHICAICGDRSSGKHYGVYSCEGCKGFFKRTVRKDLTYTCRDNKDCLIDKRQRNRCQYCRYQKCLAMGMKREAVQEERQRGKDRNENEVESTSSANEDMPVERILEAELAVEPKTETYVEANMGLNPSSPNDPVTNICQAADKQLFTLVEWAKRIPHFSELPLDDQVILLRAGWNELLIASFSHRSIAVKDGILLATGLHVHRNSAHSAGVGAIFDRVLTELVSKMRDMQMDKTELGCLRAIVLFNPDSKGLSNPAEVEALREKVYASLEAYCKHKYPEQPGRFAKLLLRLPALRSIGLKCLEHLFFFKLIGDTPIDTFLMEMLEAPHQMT
How it was run: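 Cells plated at 2,000/well, rested 5 hr at 37 C, pin-dosed with DMSO compound solutions, incubated 16 hr, then loaded with B/G FRET substrate for 2 hr at RT before dual-emission fluorescence reading.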

[12] = qHTS assay to identify small molecule agonists of the RXR signaling pathway - cell viability counter screen (AID 1159529)
How it was run: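 Steps: seed RXR-alpha-UAS-bla HEK 293T cells in assay medium containing 2% charcoal-stripped FBS; incubate 5 hr; add compounds in DMSO; incubate 16 hr at 37 C; after the bla read, add CellTiter-Glo and read luminescence at 30 min.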

[13] = qHTS assay to identify small molecule antagonists of the retinoid acid receptor (RAR) signaling pathway - cell viability counter screen (AID 1159551); further: nearly all actives have a fitted effect of over 35% in size
How it was run: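 Measured by luminescent ATP detection, viability reflects C3RL4 cells treated 6 h at 37 C with test chemicals in the presence of 1 uM (final) retinol.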

[14] = qHTS assay to identify small molecule antagonists of the retinoic acid receptor (RAR) signaling pathway (AID 1159552; further: nearly all actives have a fitted effect of over 50% in size)
How it was run: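 Retinol at 1 uM final stimulated RARE-luciferase expression in C3RL4 cells exposed to test compounds for 6 hr at 37 C. Reduced luminescence, read 30 min after detection reagent, indicated pathway antagonism.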

[15] = qHTS assay to identify small molecule agonists of the retinoic acid receptor (RAR) signaling pathway (AID 1159553)
How it was run: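 6 hr compound exposure (DMSO vehicle) of overnight-plated C3RL4 RARE-luc cells at 37 C; luminescence quantified after 30 min RT with luciferase reagent.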

[16] = qHTS assay to identify small molecule antagonists of the estrogen related receptor (ERR) signaling pathway - cell viability counter screen (AID 1224818); further: series mostly up to about 46 µM
How it was run: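 Compounds dissolved in DMSO were applied to ERR cells seeded at 2,000 per well 6 h earlier. Cell viability followed 17.5 h later via 30-min CellTiter-Fluor fluorescence.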

[17] = qHTS assay to identify small molecule antagonists of the estrogen related receptor signaling pathway with the pleiotropic PPARgamma coactivator (PGC) cell viability counter screen (AID 1224822; further: series mostly up to about 46 µM)
How it was run: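 Counter screen for cell viability: PGC/ERR cells, 6 h pre-incubation after plating, 17.5 h compound exposure at 37 C, fluorescence from CellTiter-Fluor after 30 min.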

Measured: Potency

CC/C=C\CCOC(C)=O
not listed: [16] | [17]
inactive: all other assays above

Cc1[nH]c(=O)c(C#N)cc1-c1ccc2nccn2c1
not listed: [15]
inactive: all other assays above

CC(=O)OC/C=C(\C)CC/C=C(\C)CCC=C(C)C
not listed: [2] | [15] | [16] | [17]
inactive: all other assays above

c1cnc(N2CCN(Cc3ccc4c(c3)OCO4)CC2)nc1
not listed: [2] | [15]
inactive: all other assays above

Cc1c(NC(C)C)c(=O)n(-c2ccccc2)n1C
not listed: [16] | [17]
inactive: all other assays above

CO[C@]12C[C@@H](COC(=O)c3cncc(Br)c3)CN(C)[C@@H]1Cc1cn(C)c3cccc2c13
not listed: [16] | [17]
inactive: all other assays above

Cc1sccc1Br
not listed: [15] | [16] | [17]
inactive: all other assays above

CCC(C)C1CCCCC1=O (centres undefined)
not listed: [16] | [17]
inactive: all other assays above

CC(NC(CCc1ccccc1)C(=O)O)C(=O)N1C(=O)N(C)CC1C(=O)O (centres undefined)
not listed: [16] | [17]
inactive: all other assays above

CCCCCCCCCCCCN(CCCCCCCCCCCC)CCCCCCCCCCCC
not listed: [16] | [17]
inactive: all other assays above

CCCN1CCCC[C@H]1C(=O)Nc1c(C)cccc1C
not listed: [15] | [16] | [17]
inactive: all other assays above

CC(=O)OCC(=O)[C@@]1(O)CCC2C3CCC4=CC(=O)CC[C@]4(C)C3[C@@H](O)C[C@@]21C (some centres undefined)
not listed: [15] | [16] | [17]
inactive: all other assays above

C=C(C)C(=O)OCCCCCCCC(C)C
not listed: [15] | [16] | [17]
inactive: all other assays above

C=CCCCCCCCCC=O
not listed: [12] | [16] | [17]
inactive: all other assays above
